PubChem BioAssay AID1159580 (chemical genetic matrix, 2015)
The whole screen tested about 5,500 compounds, of which about 2,000 (36%) were called active. Roughly 18% stayed inconclusive and do not appear here. Cut-off read from the data, not from the text of the source: active = normalized growth mostly below about 0.91 (no sharp cut-off); inconclusive = no clear call, values can overlap the other calls; inactive = mostly above about 0.92. This is one part of the list.

Assay: chemical genetic growth profiling, strain panel (AID 1159580);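 note: tested at 20 µM; growth read once vehicle control cultures reached saturation at 30 °C; 1 = growth at the plate median or of vehicle wells; lower values mean less growth of the strain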
Settings: growth OD

Measured: normalized growth

Cc1c(N(C)C)c(=O)n(-c2ccccc2)n1C
inactive: S. cerevisiae deletion strains, locus YKL009W, strain mrt4, active compounds read low 0.984 | S. cerevisiae deletion strains, locus YKL068W, active compounds read low 0.991 | S. cerevisiae deletion strains, locus YKL085W, strain MDH1 (second series), active compounds read low 0.985 | S. cerevisiae deletion strains, locus YKL085W, strain MDH1, active compounds read low 0.985 | S. cerevisiae deletion strains, locus YKL160W, strain elf1, active compounds read low 0.988 | S. cerevisiae deletion strains, locus YKL190W, strain CNB1, active compounds read low 0.988 | S. cerevisiae deletion strains, locus YKR001C, strain vps1, active compounds read low 1 | S. cerevisiae deletion strains, locus YKR026C, strain gcn3, active compounds read low 0.992 | S. cerevisiae deletion strains, locus YKR091W, strain srl3, active compounds read low 0.976 | S. cerevisiae deletion strains, locus YLL001W, strain dnm1, active compounds read low 0.972 | S. cerevisiae deletion strains, locus YLL026W, active compounds read low 0.973 | S. cerevisiae deletion strains, locus YLL041C, strain sdh2, active compounds read low 0.992 | S. cerevisiae deletion strains, locus YLR027C, strain aat2, active compounds read low 0.97 | S. cerevisiae deletion strains, locus YLR039C, strain RIC1, active compounds read low 0.983 | S. cerevisiae deletion strains, locus YLR058C, strain SHM2, active compounds read low 0.997 | S. cerevisiae deletion strains, locus YLR102C, strain apc9, active compounds read low 0.992 | S. cerevisiae deletion strains, locus YLR113W, strain HOG1, active compounds read low 1.03 | S. cerevisiae deletion strains, locus YLR221C, strain rsa3, active compounds read low 1.06 | S. cerevisiae deletion strains, locus YLR258W, strain gsy2, active compounds read low 0.985 | S. cerevisiae deletion strains, locus YLR262C, strain YPT6 (second series), active compounds read low 0.971 | S. cerevisiae deletion strains, locus YLR262C, strain YPT6, active compounds read low 0.972 | S. cerevisiae deletion strains, locus YLR268W, strain sec22, active compounds read low 0.963 | S. cerevisiae deletion strains, locus YLR320W, strain mms22, active compounds read low 0.994 | S. cerevisiae deletion strains, locus YLR330W, strain CHS5, active compounds read low 0.989 | S. cerevisiae deletion strains, locus YLR342W, strain FKS1 (second series), active compounds read low 1.05 | S. cerevisiae deletion strains, locus YLR342W, strain FKS1, active compounds read low 0.961 | S. cerevisiae deletion strains, locus YLR357W, strain rsc2, active compounds read low 0.935 | S. cerevisiae deletion strains, locus YLR370C, strain arc18, active compounds read low 0.984 | S. cerevisiae deletion strains, locus YLR371W, strain rom2, active compounds read low 0.991 | S. cerevisiae deletion strains, locus YLR384C, strain iki3, active compounds read low 0.991 | S. cerevisiae deletion strains, locus YLR418C, strain cdc73, active compounds read low 1.03 | S. cerevisiae deletion strains, locus YML016C, strain PPZ1, active compounds read low 1 | S. cerevisiae deletion strains, locus YML032C, strain rad52, active compounds read low 0.967 | S. cerevisiae deletion strains, locus YML120C, strain ndi1, active compounds read low 0.993 | S. cerevisiae deletion strains, locus YML124C, strain tub3, active compounds read low 0.997 | S. cerevisiae deletion strains, locus YMR058W, strain fet3, active compounds read low 1.01 | S. cerevisiae deletion strains, locus YMR078C, strain ctf18, active compounds read low 0.985 | S. cerevisiae deletion strains, locus YMR125W, strain sto1, active compounds read low 0.989 | S. cerevisiae deletion strains, locus YMR129W, active compounds read low 0.991 | S. cerevisiae deletion strains, locus YMR205C, strain PFK2, active compounds read low 0.991 | S. cerevisiae deletion strains, locus YMR223W, strain ubp8, active compounds read low 1.02 | S. cerevisiae deletion strains, locus YMR231W, strain pep5, active compounds read low 0.978 | S. cerevisiae deletion strains, locus YMR263W, strain SAP30, active compounds read low 0.989 | S. cerevisiae deletion strains, locus YMR307W, strain GAS1, active compounds read low 1.08 | S. cerevisiae deletion strains, locus YNL067W, strain RPL9B, active compounds read low 0.978 | S. cerevisiae deletion strains, locus YNL071W, strain lat1, active compounds read low 1 | S. cerevisiae deletion strains, locus YNL128W, strain TEP1, active compounds read low 0.983 | S. cerevisiae deletion strains, locus YNL153C, strain GIM3, active compounds read low 0.985 | S. cerevisiae deletion strains, locus YNL183C, strain NPR1, active compounds read low 0.988 | S. cerevisiae deletion strains, locus YNL209W, strain ssb2, active compounds read low 1.01 | S. cerevisiae deletion strains, locus YNL233W, strain BNI4, active compounds read low 0.986 | S. cerevisiae deletion strains, locus YNL248C, strain rpa49, active compounds read low 1 | S. cerevisiae deletion strains, locus YNL250W, strain rad50, active compounds read low 0.972 | S. cerevisiae deletion strains, locus YNL271C, strain bni1, active compounds read low 0.966 | S. cerevisiae deletion strains, locus YNL298W, strain CLA4, active compounds read low 1 | S. cerevisiae deletion strains, locus YNL307C, strain MCK1, active compounds read low 0.996 | S. cerevisiae deletion strains, locus YNL322C, strain KRE1 (second series), active compounds read low 0.975 | S. cerevisiae deletion strains, locus YNL322C, strain KRE1, active compounds read low 0.991 | S. cerevisiae deletion strains, locus YNR049C, strain mso1, active compounds read low 0.996 | S. cerevisiae deletion strains, locus YNR052C, strain pop2, active compounds read low 0.993 | S. cerevisiae deletion strains, locus YOL006C, strain TOP1, active compounds read low 0.978 | S. cerevisiae deletion strains, locus YOL012C, strain htz1 2 | S. cerevisiae deletion strains, locus YOL147C, strain pex11, active compounds read low 0.985 | S. cerevisiae deletion strains, locus YOR001W, strain rrp6, active compounds read low 0.971 | S. cerevisiae deletion strains, locus YOR061W, strain CKA2, active compounds read low 0.995 | S. cerevisiae deletion strains, locus YOR069W, strain VPS5, active compounds read low 1 | S. cerevisiae deletion strains, locus YOR070C, strain gyp1, active compounds read low 0.999 | S. cerevisiae deletion strains, locus YOR080W, strain dia2, active compounds read low 0.98 | S. cerevisiae deletion strains, locus YOR083W, strain WHI5, active compounds read low 0.956 | S. cerevisiae deletion strains, locus YOR106W, strain vam3, active compounds read low 0.988 | S. cerevisiae deletion strains, locus YOR136W, strain idh2, active compounds read low 1 | S. cerevisiae deletion strains, locus YOR144C, strain elg1, active compounds read low 0.992 | S. cerevisiae deletion strains, locus YOR184W, strain ser1, active compounds read low 1.01 | S. cerevisiae deletion strains, locus YOR231W, strain MKK1, active compounds read low 0.992 | S. cerevisiae deletion strains, locus YOR265W, strain rbl2, active compounds read low 0.998 | S. cerevisiae deletion strains, locus YOR270C, strain vph1, active compounds read low 1.04 | S. cerevisiae deletion strains, locus YOR290C, strain snf2, active compounds read low 0.996 | S. cerevisiae deletion strains, locus YOR316C, strain cot1, active compounds read low 0.998 | S. cerevisiae deletion strains, locus YPL051W, strain arl3, active compounds read low 0.992 | S. cerevisiae deletion strains, locus YPL055C, strain LGE1, active compounds read low 1 | S. cerevisiae deletion strains, locus YPL078C, strain atp4, active compounds read low 0.98 | S. cerevisiae deletion strains, locus YPL106C, strain sse1, active compounds read low 0.974 | S. cerevisiae deletion strains, locus YPL240C, strain hsp82, active compounds read low 0.99 | S. cerevisiae deletion strains, locus YPL241C, strain CIN2, active compounds read low 0.996 | S. cerevisiae deletion strains, locus YPL256C, strain CLN2, active compounds read low 1.02 | S. cerevisiae deletion strains, locus YPR119W, strain clb2, active compounds read low 0.994 | S. cerevisiae deletion strains, locus YPR141C, strain kar3, active compounds read low 0.966 | S. cerevisiae deletion strains, locus YPR163C, strain tif3, active compounds read low 0.976 | S. cerevisiae deletion strains, locus YPR167C, strain met16, active compounds read low 0.989 | S. cerevisiae deletion strains, strain wtn01, active compounds read low 0.997 | S. cerevisiae strains, strain wild type, active compounds read low 0.995
